Screens as filed in PubChem BioAssay.
HCV inh = qHTS Assay for Inhibitors of Hepatitis C Virus (HCV) | Huh7.5.1 HCVcc-Cre infection, luciferase reporter, 44 h | Potency, µM (doses to about 41.8 µM), for the others: top-dose activity change, negative = inhibition, most hits filed as inhibitors | 3.4% of 340,000 active | AID 651820, 2012; further: potency means the concentration at half of the fitted maximal effect
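Antiviral activity was scored by luciferase reporter output from cells infected with HCVcc-Cre (~0.5 moi) in presence of compound, 44 h infection period, cells seeded 1,000/well 4 h prior.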
MARV entry inh = qHTS for inhibitors of binding or entry into cells for Marburg Virus; Potency, µM (series often up to 37.8 µM), for the others: top-dose activity change, negative = inhibition, usual class: inhibitors; AID 540276, 2011; 1.8% of 300,000 active; Marburg virus pseudotyped entry inhibition, cell reporter; calls by dose curve; tested in HEK293 cells; further: potency means the concentration at half of the fitted maximal effect
HCMV antiviral = qHTS Assay for inhibitors of the human cytomegalovirus (HCMV) | HFF cells, HCMV-luciferase reporter, 72 h; active compounds read low | activity change, negative = inhibition, % at 57.5 µM | 4.5% of 410,000 active | AID 1259415, 2018; in the data active means activity change below about -60%; inconclusive means no clear call, values can overlap the other calls; inactive means above about -39%
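Human foreskin fibroblasts infected with luciferase-reporter HCMV at MOI 1 PFU/cell, compounds at two doses. Luciferase measured 72 h post infection; normalized to buffer-only basal and Salinomycin (10uM) controls.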
FMDV inh = High Throughput Screening for Foot and Mouth Disease Virus Antivirals; AID 1159524, 2015; Potency, µM (top dose mostly 57.9 µM), inactives show top-dose activity change, negative = inhibition, most hits filed as inhibitors; 1.2% of 410,000 active; FMDV antiviral cell-based qHTS; calls by dose curve; tested in HEK293T cells; further: read-out not given here; potency means the concentration at half of the fitted maximal effect; nearly all actives have a fitted effect of over 45% in size
FBPA Giardia inh = qHTS Assay for Inhibitors of Fructose-1,6-bisphosphate Aldolase from Giardia Lamblia | purified Giardia FBPA | Potency, µM (top dose mostly 59.6 µM), for the others: at the top dose activity, negative = inhibition, usual class: inhibitors | A8B2U2 | 0.71% of 290,000 active; further: potency means the concentration at half of the fitted maximal effect; nearly all actives have a fitted effect of over 55% in size
Target sequence (A8B2U2 whole entry, looked up): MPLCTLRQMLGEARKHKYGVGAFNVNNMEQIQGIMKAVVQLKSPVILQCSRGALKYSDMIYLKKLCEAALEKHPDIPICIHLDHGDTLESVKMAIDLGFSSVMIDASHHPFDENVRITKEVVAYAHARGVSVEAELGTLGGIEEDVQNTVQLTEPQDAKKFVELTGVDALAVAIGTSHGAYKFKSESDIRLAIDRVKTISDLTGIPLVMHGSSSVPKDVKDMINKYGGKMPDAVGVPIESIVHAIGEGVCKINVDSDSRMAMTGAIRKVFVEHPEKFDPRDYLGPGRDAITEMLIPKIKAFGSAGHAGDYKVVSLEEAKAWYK
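Giardia FBPA (40 nM reagent) was preincubated 10 min at RT with compound (up to 57.5 uM final), then substrate plus GAPDH/TPI/NAD/arsenate coupling system with diaphorase/resazurin was added; resorufin fluorescence (525/598 nm) was read after 20 min.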
LASV entry inh = qHTS for Inhibitors of binding or entry into cells for Lassa Virus. Lassa virus pseudotype entry inhibition, cell reporter. Potency, µM (series often up to 37.9 µM), for inactives: at the highest dose activity change, negative = inhibition, actives largely listed as inhibitors. 1.2% of 300,000 active. AID 540256, 2011; calls by dose curve; tested in HEK293 cells; further: potency means the concentration at half of the fitted maximal effect; nearly all actives have a fitted effect of over 50% in size
Active calls of the source: *; ? = inconclusive; . = not tested or not shown; + = active, no number; ! = a repeat was not active; [ ] = another dose, or the depositor's remark. Sampled rows, rich in hits. Any-hit rate of the full collection: about 8.3%. Unless noted, the call rests on the fitted dose curve; in most records, active means well fitted curve in the direction sought with a large enough effect; inconclusive means small, poorly fitted or top-dose-only effect, or another doubt; inactive means no such curve, though single readings can be large; an effect the other way counts as inactive or inconclusive. On the % scale 0 is the no-effect control and ±100 the full control effect.

SMILES	HCV inh	MARV entry inh	HCMV antiviral	FMDV inh	FBPA Giardia inh	LASV entry inh
CCN(CC)CCCNc1ccc(-c2nnc(-c3ccc(OCC(C)C)cc3)o2)cn1	8.91µM*	-0.2%[46.1 µM]	-26.0	5.3%	.	20.6%[46.1 µM]
Cc1c(C)n(C)c2ccc(C(=O)NCCCN3CCCCC3C)cc12 (centres undefined)	-8.0%	.	+!	-1.8%	.	1.6%[46.1 µM]
CCn1c(SCc2nc3cc(OC)c(OC)cc3c(=O)[nH]2)nc2ccccc21	-7.5%	8.3%[46.1 µM]	-31.1	-23.7%	-2.3%	12.0%[46.1 µM]
NC(=S)N1OC[C@@H]2COc3ccc4ccccc4c3[C@@H]21	?	?	-67.5*	-0.5%	-2.0%	5.1%
COc1ccc(S(=O)(=O)N2CCCC(C(=O)NCc3ccncc3)C2)cc1Cl (centres undefined)	-24.9%	-4.9%	-65.8*	.	24.3%	16.3%
CCCCn1c(=O)[nH]c(=O)c2c1nc(-c1ccc(OCCC)c(OCC)c1)n2CCOC	25.1µM*	-0.7%[46.1 µM]	-27.6	-14.8%	-2.3%	?
COc1ccc(S(=O)(=O)n2nc(C)c(S(=O)(=O)N3CCCCCC3)c2C)cc1C	.	.	7.0	9.3%	.	1.3%[46.1 µM]
CCOC(=O)C1=C(C)OC(N)=C(C#N)[C@H]1c1cc2ccccc2nc1N1CCCCC1	.	0.9%	.	.	.	.
C/C=C/C1=CC2=CC(=O)C(C)(OC(=O)c3c(C)cc(O)cc3O)C(=O)C2=CO1 (centres undefined)	.	?	.	.	-12.6%	.
O=[N+]([O-])c1ccc(SCc2ccco2)cc1N1CCOCC1	-24.4%	-15.8%[46.1 µM]	-24.5	9.1%	-3.0%	12.5%[46.1 µM]
CC(C)(C)OC(=O)/C=C/[C@H]1Cc2ccccc2N1	.	.	19.4	.	.	.
COc1ccc2cc(C(C)C(=O)Nc3cccc(S(=O)(=O)N(C)C)c3)ccc2c1 (centres undefined)	25.1µM*	?	-28.5	13.6%	.	?
CC1CCCCN1CCCNC(=O)c1ccc2c(=O)n(CCc3ccccc3)c(=O)[nH]c2c1 (centres undefined)	3.98µM*	?	43.8	7.5%	5.4%	?
CCCCCCN1C[C@@H](n2cc(-c3ccc(F)cc3)nn2)[C@H](O)C[C@@H]1c1ccc(OC)cc1	.	.	-24.0	?	.	.
CCc1cccc(NC(=O)c2oc3ccc4c(c3c2C)C(=O)CC(C)(C)O4)c1	.	.	-60.4*	?	.	-0.9%[46.1 µM]
Cc1cc(-c2ccccc2)cc(C)n1	3.4%	-10.9%[46.1 µM]	?	-9.8%	.	20.4%[46.1 µM]
COc1ccc(S(=O)(=O)N2CCCC(C(=O)Nc3cccnc3)C2)cc1Cl (centres undefined)	?	?	?	25.1µM*	-6.4%	-6.7%
Cc1ccn2c(NC(=O)C(C)(C)Oc3ccc(Cl)cc3)c(-c3cccs3)nc2c1	?	?	-60.4*	-20.7%	-4.7%	?
Cc1c(C(=O)NCc2cccs2)oc2ccc(Br)cc12	-1.7%	7.3µM*	14.0	40.6%	0.6%	?
COc1ccc2c(c1)c1nnc(SCC(=O)N3C(C)CCCC3C)nc1n2C (centres undefined)	8.91µM*	?	-36.5	2.1%	0.0%	4.8%
Cc1ccc(Cl)c(OCC(=O)Nc2ccc3c(c2)OCCO3)c1	10µM*	?	73.3	61.2%	-1.3%	80.3%[14.3 µM]
O=C(Nc1ccc(N2CCOCC2)cc1)c1ccc(Cl)c(S(=O)(=O)N2CCCC2)c1	6.31µM*	.	?	?	.	.
CCOC(=O)c1ccccc1NC(=O)c1c(O)c2ccccc2n(CC)c1=O	4.8%	2.0%	-28.9	-27.6%	-20.2%	7.0%
CCCc1ccc(S(=O)(=O)N2CCC(c3nnc(-c4cccc(C)c4)o3)CC2)cc1	.	-25.5%[46.1 µM]	-77.7*	5.3%	.	2.3%[46.1 µM]
Cc1ccc2oc(C(=O)N(Cc3sccc3C)C3CCS(=O)(=O)C3)c(C)c2c1 (centres undefined)	.	3.16µM*	8.1	?	.	?
SMILES	HCV inh	MARV entry inh	HCMV antiviral	FMDV inh	FBPA Giardia inh	LASV entry inh
COc1ccc(OC)c(-c2csc(NC(=O)C3c4ccccc4Oc4ccccc43)n2)c1	?	-7.2%	-65.8*	-23.6%	3.6%	?
CC1C(=O)N(Cc2cccc(F)c2)c2ccccc2N1C(=O)c1ccccc1 (centres undefined)	?	?	?	17.8µM*	10.2%	-6.8%
CC(C)Cn1c(N)c(C(=O)COC(=O)Cc2cccs2)c(=O)n(C)c1=O	2.9%	-20.3%	-7.6	?	.	-25.2%
CC(=O)N1Cc2cc(C(=O)NCC(F)(F)F)nc(-c3cccc(-c4cccnc4)c3)c2[C@H]1CCO	.	.	-7.4	-20.5%	.	.
Nc1c(Br)cc(Br)c2c1-c1ccc([N+](=O)[O-])cc1C2	?	6.4%	-80.4*	-9.4%	.	16.7%
O=C1c2ccccc2-c2n[nH]c(=O)c3ccc(N4CCCCC4)c1c23	11.2µM*	-25.9%[46.1 µM]	-61.6*	?	-5.0%	-27.0%
CC1=C(/C=C/C(C)=C/C=C/C(C)=C\CO)C(C)(C)CCC1	.	.	.	-13.9%	.	.
Cc1c(-c2cccc(NC(=O)c3ccc(F)c(F)c3)c2)nc2ncccn12	.	.	-10.7	8.6%	.	13.8%[46.1 µM]
COc1ccccc1N1CCN(C(c2ccc(Cl)cc2)c2nnnn2C(C)(C)C)CC1 (centres undefined)	?	?	-65.8*	?	-2.8%	?
Cc1cc(/C=C2\SC(=O)NC2=O)c(C)n1-c1ccc(N(C)C)cc1	37.1%	21.6%	-30.2	19.2%	-12.3%	-17.8%
COCC(=O)Nc1nc(-c2ccc([N+](=O)[O-])cc2)cs1	-3.9%	.	-88.5*	11.2%	2.3%	.
CSc1nnc2c(n1)OC(c1cccc(O)c1Cl)Nc1ccccc1-2 (centres undefined)	.	2.2%[46.1 µM]	28.3	-7.5%	.	6.6%[46.1 µM]
CCCCCCOc1ccc(/C=C/C(=O)Nc2sc3c(c2C(=O)OC)CCC3)cc1OC	.	.	-107.4*	14.1µM*	.	20.2%[46.1 µM]
Cc1occc1-c1nnc(SCC(=O)Nc2ccccc2)n1Cc1ccccc1	-4.2%	?	-62.1*	.	7.4%	-12.9%
O=[N+]([O-])c1ccc(C[n+]2ccccc2)cc1	-21.6%	.	-5.4	13.7%	.	.
COc1cccc2c1OC(=O)CC2c1ccccc1C (centres undefined)	.	.	.	.	7.2%[89.2 µM]	.
COc1ccc(S(=O)(=O)N2CCCC(C(=O)Nc3cccc(C(C)=O)c3)C2)cc1 (centres undefined)	?	?	-66.2*	?	-8.3%	5.2%
CCCCn1c(=O)c(C(=O)Nc2ccccn2)c(O)c2ccccc21	-12.7%	.	-77.6*	-16.4%	-10.0%	.
